In PubChem BioAssay (EPA / NIEHS):
Inconclusive results are not listed. Active and inactive are the calls of the source. Rule for the calls, unless noted: active = hit-call score of the fitted dose curve at least 0.9, where 1 is the maximum; inactive = score below 0.9.

What was measured:
[1] = ATG_CRE_CIS: Attagene CIS-FACTORIAL HepG2 Assay for human cAMP Responsive Element (CRE) binding protein 3 (AID 2282926); conditions: HepG2 CRE cis-reporter, Attagene multiplexed mRNA; actives raise or lower the signal
In short: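 Induced reporter mRNA from a CRE cis element, measured in HepG2 among many multiplexed units at 24 h. Detection used RT-PCR plus capillary electrophoresis of fluorescent fragments; DMSO served as negative control.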

[2] = ATG_DR4_LXR_CIS: Attagene CIS-FACTORIAL HepG2 Assay for human Liver X Receptor (LXR), DR4 submotif (AID 2282929); conditions: HepG2 Attagene DR4 cis-reporter, mRNA transcription; actives raise or lower the signal
In short: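 Cells were transfected with multiple reporter transcription units, exposed to chemicals for 24 hours, then lysed for RNA. Reporter mRNA induction was measured by RT-PCR with capillary electrophoresis detection and fitted in both directions relative to DMSO.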

[3] = molecular target: Transcription factor E2F1 (Homo sapiens) (UniProt Q01094); experiment: ATG_E2F_CIS: Attagene CIS-FACTORIAL HepG2 Assay for human E2F Transcription Factor 1 (AID 2282935); conditions: HepG2 Attagene cis-reporter, E2F reporter RNA transcripts; actives raise or lower the signal
In short: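 Liver-derived HepG2 cells expressing transfected promoter-driven reporter units received test chemical for 24 hours. Signal gains or losses were fitted bidirectionally against DMSO.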

[4] = ATG_GLI_CIS: Attagene CIS-FACTORIAL HepG2 Assay for human Zinc Finger Protein GLI1 (AID 2282945); conditions: HepG2, Attagene cis-factorial reporter mRNA, GLI element; actives raise or lower the signal
In short: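 Transiently transfected HepG2 cells report endogenous transcription factor activity via cis-element-driven reporter units. After 24 h compound exposure, reporter mRNA was measured by RT-PCR with capillary electrophoresis; bidirectional fitting against DMSO baseline.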

[5] = molecular target: Hypoxia-inducible factor 1-alpha (Homo sapiens) (UniProt Q16665); experiment: ATG_HIF1a_CIS: Attagene CIS-FACTORIAL HepG2 Assay for human Hypoxia Inducible Factor 1 (HIF1A) (AID 2282951); conditions: HepG2 Attagene cis-factorial HIF1a reporter transcription; actives raise or lower the signal
In short: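 Measures endogenous transcription-factor activity through cis-regulated reporter mRNA in HepG2. Cells dosed 24 h; transcripts quantified by RT-PCR with 6-FAM-labelled products separated by capillary electrophoresis; DMSO serves as negative control.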

[6] = molecular target: Hepatocyte nuclear factor 6 (Homo sapiens) (UniProt Q9UBC0); experiment: ATG_HNF6_CIS: Attagene CIS-FACTORIAL HepG2 Assay for human Hepatocyte Nuclear Factor 6 (HNF6) (AID 2282952); conditions: HepG2 Attagene cis-factorial HNF6 reporter transcription; actives raise or lower the signal
In short: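 First, HepG2 cells were transfected with the multiplexed cis reporter library and dosed with chemical for 24 h. Next, RNA was reverse-transcribed, PCR-amplified and fluorescently labelled. Finally, HpaI-digested fragments were read by capillary electrophoresis.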

[7] = molecular target: Heat shock factor protein 1 (Homo sapiens) (UniProt Q00613); experiment: ATG_HSE_CIS: Attagene CIS-FACTORIAL HepG2 Assay for human Heat Shock Transcription Factor 1 (HSE) (AID 2282953); conditions: HepG2 HSE cis-reporter, Attagene RNA transcription; actives raise or lower the signal
In short: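 Endogenous transcription factor activity captured via cis-promoter reporter units transfected into HepG2; treatment lasted 24 h. Fluorescence intensity of reporter fragments analysed with bidirectional curve fitting, DMSO baseline.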

[8] = ATG_TA_CIS: Attagene CIS-FACTORIAL HepG2 Assay for human TA Basal Promoter (AID 2282964); conditions: HepG2 Attagene CIS-factorial TA basal promoter reporter; actives raise or lower the signal
In short: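 Fluorescence from labelled RT-PCR reporter fragments, separated by capillary electrophoresis, gives the signal. Cells: HepG2 transiently carrying multiple reporter units, 24 h chemical dosing. Gain or loss relative to DMSO.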

[9] = ATG_TCF_b_cat_CIS: Attagene CIS-FACTORIAL HepG2 Assay for human T-Cell-Factor with beta-catenin (TCF/b-cat) (AID 2282965); conditions: HepG2 TCF/beta-catenin cis-reporter transcription, actives raise or lower the signal
In short: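 HepG2 cells transiently transfected with cis-promoter-driven multiplexed reporter units; reporter mRNA measured 24 h after dosing by RT-PCR, FAM labelling, HpaI digestion and capillary electrophoresis. Bidirectional fitting relative to DMSO baseline.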

[10] = molecular target: Transcriptional activator Myb (Homo sapiens) (UniProt P10242); experiment: ATG_Myb_CIS: Attagene CIS-FACTORIAL HepG2 Assay for human Myeloblastosis (Myb) Proto-Oncogene Transcription Factor (AID 2282986); conditions: HepG2 Attagene CIS-FACTORIAL Myb reporter transcription; actives raise or lower the signal
In short: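 Steps: transfect HepG2 with cis-regulated reporter units; dose with chemical for 24 h; isolate RNA, reverse-transcribe, PCR-amplify and FAM-label reporter sequences; digest with HpaI; resolve by capillary electrophoresis. Activity fitted in both directions relative to DMSO.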

[11] = molecular target: Nuclear respiratory factor 1 (Homo sapiens) (UniProt Q16656); experiment: ATG_NRF1_CIS: Attagene CIS-FACTORIAL HepG2 Assay for human Nuclear Respiratory Factor 1 (NRF1) Orphan Gene (AID 2282987); conditions: HepG2 NRF1 cis-element reporter, Attagene multiplex; actives raise or lower the signal
In short: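 Fluorescence intensity of labelled reporter cDNA fragments, resolved by capillary electrophoresis, served as readout for NRF1 cis-element activity. Transiently transfected HepG2 cells were dosed for 24 hours; activity in either direction was fitted against DMSO negative control.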

[12] = ATG_NFI_CIS: Attagene CIS-FACTORIAL HepG2 Assay for human Nuclear Factor I (NFI) (AID 2282989); conditions: HepG2 cis-regulatory reporter, NFI response element transcription; actives raise or lower the signal
In short: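 Cells: human liver HepG2, transiently transfected with promoter-regulated reporter transcription units. Exposure 24 h. Detection: fluorescent RT-PCR products separated by capillary electrophoresis, normalised to DMSO negative control.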

[13] = molecular target: Myc proto-oncogene protein (Homo sapiens) (UniProt P01106); experiment: ATG_Myc_CIS: Attagene CIS-FACTORIAL HepG2 Assay for human Myelocytomatosis (Myc) Proto-Oncogene Transcription Factor (AID 2282990); conditions: HepG2, Attagene cis-reporter transcription factor activity; actives raise or lower the signal
In short: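 Transiently transfected HepG2 cells bearing cis-promoter reporter units for endogenous transcription factors; 24 h exposure. Reporter mRNA measured by RT-PCR, 6-FAM primer extension, HpaI cut and capillary electrophoresis; bidirectional fit relative to DMSO.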

[14] = ATG_NRF2_ARE_CIS: Attagene CIS-FACTORIAL HepG2 Assay for human Nuclear Factor Erythroid 2 Related Factor 2 (NFR2) response to Antioxidant Response Elements (ARE) (AID 2282992); conditions: HepG2 Attagene ARE/NRF2 reporter, transcription factor activity; actives raise or lower the signal;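 for AC50: reporter mRNA level measured by RT-PCR and capillary electrophoresis fluorescence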
In short: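 Fluorescence intensity of reporter-specific cDNA fragments, separated by capillary electrophoresis, reflects mRNA induction in transfected HepG2 cells at 24 h. Activity is fitted bidirectionally, DMSO serving as baseline.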

[15] = ATG_Oct_MLP_CIS: Attagene CIS-FACTORIAL HepG2 Assay for human Octamer-Binding Transcription Factor (Oct) (AID 2282993); conditions: HepG2 Attagene cis-factorial Oct reporter, mRNA; actives raise or lower the signal
In short: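 HepG2, transient MRTU transfection, cis promoter elements; 24 h dosing; RT-PCR/CE fluorescence read-out of reporter mRNA; fit both directions vs DMSO.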

[16] = molecular target: Cellular tumor antigen p53 (Homo sapiens) (UniProt P04637); experiment: ATG_p53_CIS: Attagene CIS-FACTORIAL HepG2 Assay for human p53 Transcription Factor (AID 2282994); conditions: HepG2 p53 cis-element reporter, Attagene mRNA; actives raise or lower the signal
In short: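 Transiently transfected HepG2 (multiple cis reporter transcription units); exposure 24 h; reporter RNA via RT-PCR, 6-FAM extension, 2 h HpaI digest at 37 C, CE detection; DMSO baseline.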

[17] = ATG_XTT_Cytotoxicity: Cytotoxicity Assessment in the Attagene TRANS-FACTORIAL HepG2 Assay (AID 2283584; active = hit-call score of the fitted dose curve at least 0.9, where 1 is the maximum)
In short: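 HepG2 cells transiently transfected with GAL4-UAS multiple reporter units, dosed 24 h; cytotoxicity read by XTT as loss of signal versus DMSO baseline.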

[18] = ATG_TGFb_CIS: Attagene CIS-FACTORIAL HepG2 Assay for human Transforming Growth Factor (TGF) (AID 2282967); conditions: HepG2 Attagene CIS TGFb reporter, mRNA transcription; actives raise or lower the signal
In short: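 Bidirectional fitting relative to DMSO gave the endpoint. Underlying data: reporter mRNA from HepG2 cells carrying transiently transfected cis-regulated reporter constructs, harvested 24 h after dosing and analyzed by RT-PCR and capillary electrophoresis.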

[19] = molecular target: Nuclear receptor subfamily 1 group I member 2 (Homo sapiens) (UniProt O75469); experiment: ATG_PXR_TRANS: Attagene TRANS-FACTORIAL HepG2 Assay for human Pregnane X Receptor (PXR) (AID 2283008; active = hit-call score of the fitted dose curve at least 0.9, where 1 is the maximum)
In short: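 Transient HepG2 transfectants carrying multiplexed reporter transcription units; PXR activity read through a Gal4 chimera. 24 h exposure. RT-PCR/CE fluorescence; upward curve fit referenced to DMSO.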

[20] = ATG_GRE_CIS: Attagene CIS-FACTORIAL HepG2 Assay for human Glucocorticoid Response Elements (GRE) (AID 2282947); conditions: HepG2 GRE cis-reporter, Attagene multiplex mRNA; actives raise or lower the signal
In short: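 Fluorescence intensity of reporter-specific cDNA fragments, separated by capillary electrophoresis, provides the signal. Constructs carry cis-regulating promoters in transiently transfected HepG2 liver cells; 24 h incubation; fitting is bidirectional against DMSO.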

Measured: AC50

Chain of Nuclear respiratory factor 1 (Homo sapiens) (Q16656 whole entry, looked up, the tested form may be a part): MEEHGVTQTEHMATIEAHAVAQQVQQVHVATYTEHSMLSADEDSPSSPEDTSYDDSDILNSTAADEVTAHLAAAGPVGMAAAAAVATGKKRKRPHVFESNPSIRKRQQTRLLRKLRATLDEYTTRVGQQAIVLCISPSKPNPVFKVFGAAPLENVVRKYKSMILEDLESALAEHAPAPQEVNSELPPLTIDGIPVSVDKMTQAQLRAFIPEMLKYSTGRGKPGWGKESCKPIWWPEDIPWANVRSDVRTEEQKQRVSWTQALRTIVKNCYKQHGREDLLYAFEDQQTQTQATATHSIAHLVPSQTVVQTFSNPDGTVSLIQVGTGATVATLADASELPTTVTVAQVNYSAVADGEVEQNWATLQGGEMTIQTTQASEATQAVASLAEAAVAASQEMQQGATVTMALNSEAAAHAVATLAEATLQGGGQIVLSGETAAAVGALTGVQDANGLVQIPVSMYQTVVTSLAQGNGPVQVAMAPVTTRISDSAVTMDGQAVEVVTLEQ
Chain of Myc proto-oncogene protein (Homo sapiens) (P01106 whole entry, looked up): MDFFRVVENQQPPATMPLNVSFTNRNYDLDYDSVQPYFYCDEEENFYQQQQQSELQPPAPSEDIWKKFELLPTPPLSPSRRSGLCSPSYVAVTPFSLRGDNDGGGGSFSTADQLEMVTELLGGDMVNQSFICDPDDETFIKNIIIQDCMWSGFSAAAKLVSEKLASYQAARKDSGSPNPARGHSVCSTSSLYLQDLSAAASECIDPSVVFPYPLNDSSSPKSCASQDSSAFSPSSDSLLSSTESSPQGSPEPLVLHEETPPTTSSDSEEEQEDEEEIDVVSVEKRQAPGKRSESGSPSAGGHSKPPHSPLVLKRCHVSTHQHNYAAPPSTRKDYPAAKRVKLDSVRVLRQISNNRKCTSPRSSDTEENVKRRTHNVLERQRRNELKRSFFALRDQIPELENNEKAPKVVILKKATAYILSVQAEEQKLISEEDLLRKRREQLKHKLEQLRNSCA
Chain of Transcriptional activator Myb (Homo sapiens) (P10242 whole entry, looked up): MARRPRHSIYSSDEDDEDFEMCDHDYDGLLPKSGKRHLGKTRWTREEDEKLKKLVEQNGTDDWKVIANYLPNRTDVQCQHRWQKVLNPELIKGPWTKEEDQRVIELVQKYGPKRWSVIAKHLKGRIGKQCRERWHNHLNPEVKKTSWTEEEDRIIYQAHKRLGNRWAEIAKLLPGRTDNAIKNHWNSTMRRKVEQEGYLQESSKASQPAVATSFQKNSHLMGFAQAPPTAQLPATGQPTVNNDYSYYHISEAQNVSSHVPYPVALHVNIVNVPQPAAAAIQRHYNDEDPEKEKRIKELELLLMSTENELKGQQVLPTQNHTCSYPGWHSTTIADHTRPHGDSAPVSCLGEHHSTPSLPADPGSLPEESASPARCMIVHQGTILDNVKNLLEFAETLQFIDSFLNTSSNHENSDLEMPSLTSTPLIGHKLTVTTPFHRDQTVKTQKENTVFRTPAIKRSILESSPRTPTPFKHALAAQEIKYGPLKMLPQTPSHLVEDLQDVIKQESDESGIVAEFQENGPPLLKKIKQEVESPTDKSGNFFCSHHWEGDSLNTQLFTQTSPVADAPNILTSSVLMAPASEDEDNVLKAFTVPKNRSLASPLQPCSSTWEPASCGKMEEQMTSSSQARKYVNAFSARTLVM
Chain of Hypoxia-inducible factor 1-alpha (Homo sapiens) (Q16665 whole entry, looked up): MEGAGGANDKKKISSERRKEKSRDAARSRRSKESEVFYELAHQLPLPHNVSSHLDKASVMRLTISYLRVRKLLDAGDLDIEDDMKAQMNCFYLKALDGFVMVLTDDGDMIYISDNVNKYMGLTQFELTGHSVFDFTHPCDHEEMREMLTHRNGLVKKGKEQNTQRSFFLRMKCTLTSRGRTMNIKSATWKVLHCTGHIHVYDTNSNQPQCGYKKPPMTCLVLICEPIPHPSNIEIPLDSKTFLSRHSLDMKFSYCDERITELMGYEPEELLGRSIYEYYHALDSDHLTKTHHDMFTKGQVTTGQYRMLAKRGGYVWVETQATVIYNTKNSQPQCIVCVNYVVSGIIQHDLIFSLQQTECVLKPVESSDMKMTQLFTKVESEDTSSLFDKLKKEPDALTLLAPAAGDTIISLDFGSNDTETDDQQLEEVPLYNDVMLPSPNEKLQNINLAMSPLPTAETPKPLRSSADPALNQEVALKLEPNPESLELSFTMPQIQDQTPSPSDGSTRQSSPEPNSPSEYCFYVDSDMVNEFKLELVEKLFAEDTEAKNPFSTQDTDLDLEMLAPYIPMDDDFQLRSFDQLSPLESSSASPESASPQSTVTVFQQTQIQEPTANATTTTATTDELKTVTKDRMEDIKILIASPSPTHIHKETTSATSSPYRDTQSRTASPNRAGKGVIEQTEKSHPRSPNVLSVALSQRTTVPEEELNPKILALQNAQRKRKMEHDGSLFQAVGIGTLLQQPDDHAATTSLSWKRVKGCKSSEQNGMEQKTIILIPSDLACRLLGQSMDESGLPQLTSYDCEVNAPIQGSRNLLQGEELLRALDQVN
Chain of Transcription factor E2F1 (Homo sapiens) (Q01094 whole entry, looked up): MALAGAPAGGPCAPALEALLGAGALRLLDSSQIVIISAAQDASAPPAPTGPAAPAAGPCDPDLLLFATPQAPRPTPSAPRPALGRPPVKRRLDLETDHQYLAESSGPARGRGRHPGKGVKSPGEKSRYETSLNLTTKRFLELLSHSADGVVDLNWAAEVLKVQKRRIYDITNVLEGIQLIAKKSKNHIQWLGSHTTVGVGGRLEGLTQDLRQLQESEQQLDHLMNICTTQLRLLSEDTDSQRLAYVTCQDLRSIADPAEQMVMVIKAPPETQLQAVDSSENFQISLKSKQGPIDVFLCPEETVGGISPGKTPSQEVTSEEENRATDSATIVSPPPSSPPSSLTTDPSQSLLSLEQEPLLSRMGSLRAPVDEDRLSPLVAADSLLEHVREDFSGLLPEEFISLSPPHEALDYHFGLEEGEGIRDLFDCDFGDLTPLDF
Chain of Nuclear receptor subfamily 1 group I member 2 (Homo sapiens) (O75469 whole entry, looked up, the tested form may be a part): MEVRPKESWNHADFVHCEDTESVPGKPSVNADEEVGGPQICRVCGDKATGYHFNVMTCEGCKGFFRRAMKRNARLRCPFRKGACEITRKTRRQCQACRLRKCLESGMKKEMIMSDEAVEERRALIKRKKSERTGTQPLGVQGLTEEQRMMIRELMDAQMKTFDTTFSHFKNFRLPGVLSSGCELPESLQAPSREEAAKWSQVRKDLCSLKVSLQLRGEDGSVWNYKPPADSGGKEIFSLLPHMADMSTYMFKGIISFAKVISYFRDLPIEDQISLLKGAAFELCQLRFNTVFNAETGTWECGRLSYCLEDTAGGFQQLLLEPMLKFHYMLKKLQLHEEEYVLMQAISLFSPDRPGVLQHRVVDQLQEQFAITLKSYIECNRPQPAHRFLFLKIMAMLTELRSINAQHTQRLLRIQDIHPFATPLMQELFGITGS
Chain of Cellular tumor antigen p53 (Homo sapiens) (P04637 whole entry, looked up): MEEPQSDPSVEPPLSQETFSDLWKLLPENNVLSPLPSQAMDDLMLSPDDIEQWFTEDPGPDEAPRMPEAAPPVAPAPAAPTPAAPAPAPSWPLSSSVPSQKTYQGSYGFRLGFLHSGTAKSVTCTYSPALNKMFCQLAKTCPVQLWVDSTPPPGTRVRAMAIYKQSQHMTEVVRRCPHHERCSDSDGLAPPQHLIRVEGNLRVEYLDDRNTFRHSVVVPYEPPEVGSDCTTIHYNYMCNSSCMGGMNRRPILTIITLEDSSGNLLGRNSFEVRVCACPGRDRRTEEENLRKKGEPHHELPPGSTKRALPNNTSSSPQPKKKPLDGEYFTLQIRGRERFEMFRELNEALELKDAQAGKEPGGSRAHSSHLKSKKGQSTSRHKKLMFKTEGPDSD
Chain of Heat shock factor protein 1 (Homo sapiens) (Q00613 whole entry, looked up, the tested form may be a part): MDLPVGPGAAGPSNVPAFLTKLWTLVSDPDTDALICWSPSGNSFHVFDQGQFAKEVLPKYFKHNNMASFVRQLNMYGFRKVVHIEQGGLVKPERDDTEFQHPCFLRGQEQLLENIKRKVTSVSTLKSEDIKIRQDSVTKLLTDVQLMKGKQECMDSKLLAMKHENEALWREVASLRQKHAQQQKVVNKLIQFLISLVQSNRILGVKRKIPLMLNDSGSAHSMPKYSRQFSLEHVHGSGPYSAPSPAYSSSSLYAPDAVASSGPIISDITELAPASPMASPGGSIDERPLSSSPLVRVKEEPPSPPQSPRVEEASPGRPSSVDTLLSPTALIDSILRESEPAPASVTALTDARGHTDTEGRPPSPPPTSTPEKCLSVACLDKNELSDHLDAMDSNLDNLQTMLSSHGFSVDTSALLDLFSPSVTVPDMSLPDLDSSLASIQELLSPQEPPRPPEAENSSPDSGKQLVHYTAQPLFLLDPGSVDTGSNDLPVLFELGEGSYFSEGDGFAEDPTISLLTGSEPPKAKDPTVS
Chain of Hepatocyte nuclear factor 6 (Homo sapiens) (Q9UBC0 whole entry, looked up, the tested form may be a part): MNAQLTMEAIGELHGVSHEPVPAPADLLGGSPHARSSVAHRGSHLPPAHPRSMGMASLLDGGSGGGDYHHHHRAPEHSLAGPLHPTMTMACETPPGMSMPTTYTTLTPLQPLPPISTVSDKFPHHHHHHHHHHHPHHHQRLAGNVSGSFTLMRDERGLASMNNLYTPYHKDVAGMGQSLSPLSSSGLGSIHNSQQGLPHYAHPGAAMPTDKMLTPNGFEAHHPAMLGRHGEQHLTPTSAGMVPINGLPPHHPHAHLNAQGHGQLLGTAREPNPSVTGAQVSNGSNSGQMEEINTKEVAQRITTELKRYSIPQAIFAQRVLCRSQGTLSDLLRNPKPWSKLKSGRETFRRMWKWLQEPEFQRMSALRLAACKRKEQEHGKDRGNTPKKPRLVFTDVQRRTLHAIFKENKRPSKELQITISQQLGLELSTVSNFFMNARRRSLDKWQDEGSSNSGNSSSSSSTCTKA

CCCC[N+]1(C)CCCC1
inactive: [1] | [2] | [3] | [4] | [5] | [6] | [7] | [8] | [9] | [10] | [11] | [12] | [13] | [14] | [15] | [16] | [17]

Oc1ccc(Cl)cc1C1CCCC1
inactive: [5] | [7] | [8] | [18] | [10] | [17]
active: [1] 33.4 µM | [2] 43.2 µM | [6] 55.6 µM | [9] 61.4 µM | [11] 44.1 µM | [12] 33.4 µM | [14] 12.9 µM | [15] 47.9 µM | [16] 56.7 µM | [19] 9.24 µM

CCCCCC[C@@H](O)C/C=C\CCCCCCCC(=O)O
active: [2] 70.4 µM | [3] 177 µM | [20] 186 µM | [6] 160 µM | [7] 187 µM | [9] 60.1 µM | [10] 123 µM | [11] 139 µM | [12] 153 µM | [14] 100 µM
inactive: [1] | [4] | [5] | [8] | [13] | [15] | [16] | [19] | [17]

O=C(C(=O)c1ccccc1)c1ccccc1
active: [19] 11.3 µM
inactive: [1] | [2] | [3] | [4] | [20] | [5] | [6] | [7] | [8] | [9] | [18] | [10] | [11] | [12] | [13] | [14] | [15] | [16] | [17]

CC(=O)OC(C)(C)Cc1ccccc1
inactive: [1] | [2] | [4] | [5] | [6] | [7] | [8] | [18] | [10] | [11] | [12] | [13] | [14] | [15] | [16] | [19] | [17]

C=C1CC[C@H]2C[C@@H]1C2(C)C
inactive: [2] | [4] | [5] | [6] | [7] | [10] | [11] | [12] | [15] | [17]
active: [1] 26 µM | [14] 21.9 µM | [19] 10.4 µM

O=[N+]([O-])c1ccc2nc[nH]c2c1
inactive: [1] | [2] | [3] | [5] | [6] | [7] | [8] | [10] | [11] | [12] | [13] | [14] | [15] | [17]

CCCN[C@H]1CCc2nc(N)sc2C1
inactive: [1] | [2] | [3] | [5] | [6] | [7] | [9] | [18] | [10] | [11] | [12] | [13] | [14] | [15] | [16]

COCCCN
inactive: [1] | [2] | [3] | [20] | [5] | [6] | [7] | [8] | [9] | [10] | [11] | [12] | [13] | [14] | [15] | [16] | [17]
